Reference: PubChem BioAssay (EPA / NIEHS)
Active and inactive are the calls of the source. How the source made its calls: active means hit-call score of the fitted dose curve at least 0.9, where 1 is the maximum; inactive means score below 0.9.

Tests used:
[1] = ATG_CRE_CIS: Attagene CIS-FACTORIAL HepG2 Assay for human cAMP Responsive Element (CRE) binding protein 3 (AID 2282926); conditions: HepG2 CRE cis-reporter, Attagene multiplexed mRNA; actives raise or lower the signal
Summary of the method: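 Liver-derived HepG2, transfected with a CRE-containing reporter panel, exposed 24 h; transcript levels sized and quantified by capillary electrophoresis of labelled amplicons; signal changes either way referenced to vehicle.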

[2] = target: CCAAT/enhancer-binding protein beta (Homo sapiens) (UniProt P17676); assay: ATG_C_EBP_CIS: Attagene CIS-FACTORIAL HepG2 Assay for human CCAAT/Enhancer Binding Protein (C/EBP) beta (AID 2282927); conditions: HepG2 Attagene cis-factorial transcription factor reporter; actives raise or lower the signal
Chain of CCAAT/enhancer-binding protein beta (Homo sapiens) (P17676 whole entry, looked up): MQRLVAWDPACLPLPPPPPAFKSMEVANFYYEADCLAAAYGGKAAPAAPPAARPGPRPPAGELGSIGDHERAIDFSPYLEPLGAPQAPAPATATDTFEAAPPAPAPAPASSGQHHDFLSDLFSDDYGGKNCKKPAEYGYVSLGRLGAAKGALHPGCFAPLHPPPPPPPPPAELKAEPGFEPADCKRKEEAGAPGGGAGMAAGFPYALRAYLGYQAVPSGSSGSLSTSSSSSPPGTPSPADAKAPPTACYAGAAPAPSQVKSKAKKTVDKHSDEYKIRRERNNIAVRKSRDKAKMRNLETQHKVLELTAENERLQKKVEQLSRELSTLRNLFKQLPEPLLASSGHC
Summary of the method: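 Following a 24 h incubation with test chemical, transfected HepG2 cells yielded RNA whose reporter transcripts were quantified by RT-PCR and fluorescent capillary electrophoresis, with DMSO serving as baseline for bidirectional fitting.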

[3] = ATG_CMV_CIS: Attagene CIS-FACTORIAL HepG2 Assay for human CMV (Internal Marker) (AID 2282928); conditions: HepG2 CMV promoter reporter, transcription factor profiling; actives raise or lower the signal;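 further: endpoint acts as a background internal control marker rather than a target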
Summary of the method: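 24 h chemical treatment, HepG2 with transient multi-reporter transfection; RNA → oligo(dT) RT → PCR → 6-FAM extension → HpaI digest → CE fluorescence. Bidirectional fit, DMSO negative control.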

[4] = target: Aryl hydrocarbon receptor (Homo sapiens) (UniProt P35869); assay: ATG_Ahr_CIS: Attagene CIS-FACTORIAL HepG2 Assay for human Aryl Hydrocarbon Receptor (Ahr) (AID 2282930); conditions: HepG2 AhR cis-factorial reporter transcription; actives raise or lower the signal
Chain of Aryl hydrocarbon receptor (Homo sapiens) (P35869 whole entry, looked up): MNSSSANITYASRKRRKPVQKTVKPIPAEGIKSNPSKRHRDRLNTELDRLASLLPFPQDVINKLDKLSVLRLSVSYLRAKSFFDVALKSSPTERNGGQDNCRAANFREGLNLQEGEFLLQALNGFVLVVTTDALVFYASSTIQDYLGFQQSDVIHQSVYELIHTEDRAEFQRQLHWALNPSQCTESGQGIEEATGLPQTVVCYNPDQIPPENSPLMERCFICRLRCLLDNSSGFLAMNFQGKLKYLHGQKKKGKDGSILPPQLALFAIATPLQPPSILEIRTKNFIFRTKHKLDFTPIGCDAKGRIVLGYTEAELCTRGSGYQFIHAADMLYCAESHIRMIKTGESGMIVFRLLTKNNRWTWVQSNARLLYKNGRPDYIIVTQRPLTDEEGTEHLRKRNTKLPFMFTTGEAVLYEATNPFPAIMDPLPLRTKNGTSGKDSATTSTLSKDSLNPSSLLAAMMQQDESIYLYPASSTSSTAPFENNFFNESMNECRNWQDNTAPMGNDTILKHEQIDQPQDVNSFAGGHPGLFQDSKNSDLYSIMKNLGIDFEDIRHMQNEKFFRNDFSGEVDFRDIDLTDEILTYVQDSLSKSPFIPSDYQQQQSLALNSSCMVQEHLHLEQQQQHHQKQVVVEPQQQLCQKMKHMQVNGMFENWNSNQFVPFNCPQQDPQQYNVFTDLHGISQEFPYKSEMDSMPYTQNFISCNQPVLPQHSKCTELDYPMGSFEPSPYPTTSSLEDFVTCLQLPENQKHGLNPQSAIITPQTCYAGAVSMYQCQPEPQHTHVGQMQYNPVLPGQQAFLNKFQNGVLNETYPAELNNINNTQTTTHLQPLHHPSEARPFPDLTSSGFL
Summary of the method: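 Values derive from bidirectional fitting against DMSO negative control. Underlying signal: cis-element reporter mRNA in transiently transfected HepG2, harvested 24 h post-dose and measured by RT-PCR plus capillary electrophoresis.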

[5] = ATG_AP_1_CIS: Attagene CIS-FACTORIAL HepG2 Assay for human Activator Protein 1 (AP-1) (AID 2282931); conditions: HepG2 Attagene cis-factorial AP-1 reporter mRNA; actives raise or lower the signal
Summary of the method: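 HepG2 cells transiently transfected with cis-element-driven multiplex reporter units; 24 h compound exposure. Reporter mRNA quantified by RT-PCR, FAM-labelled fragments resolved by capillary electrophoresis; bidirectional fit versus DMSO baseline.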

[6] = ATG_AP_2_CIS: Attagene CIS-FACTORIAL HepG2 Assay for human Activator Protein 2 (AP-2) (AID 2282932); conditions: HepG2 AP-2 cis-reporter, Attagene transcription factor profiling; actives raise or lower the signal
Summary of the method: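 Assay in transfected HepG2 with promoter-regulated reporters, 24 h incubation after dosing. Signal is reporter mRNA fluorescence (RT-PCR, capillary electrophoresis), analysed for both increases and decreases relative to DMSO controls.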

[7] = ATG_BRE_CIS: Attagene CIS-FACTORIAL HepG2 Assay for human Bone Morphogenetic Protein (BMP) Response Element (BRE) (AID 2282933); conditions: HepG2 BMP response element reporter, Attagene transcription factor profiling; actives raise or lower the signal
Summary of the method: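 Fluorescence-labelled reporter cDNA fragments, separated by capillary electrophoresis, gave the signal for this component of a 52-readout multiplex. HepG2 cells were transfected, exposed to chemicals for 24 h, and compared with DMSO using bidirectional fitting.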

[8] = target: Transcription factor E2F1 (Homo sapiens) (UniProt Q01094); assay: ATG_E2F_CIS: Attagene CIS-FACTORIAL HepG2 Assay for human E2F Transcription Factor 1 (AID 2282935); conditions: HepG2 Attagene cis-reporter, E2F reporter RNA transcripts; actives raise or lower the signal
Chain of Transcription factor E2F1 (Homo sapiens) (Q01094 whole entry, looked up): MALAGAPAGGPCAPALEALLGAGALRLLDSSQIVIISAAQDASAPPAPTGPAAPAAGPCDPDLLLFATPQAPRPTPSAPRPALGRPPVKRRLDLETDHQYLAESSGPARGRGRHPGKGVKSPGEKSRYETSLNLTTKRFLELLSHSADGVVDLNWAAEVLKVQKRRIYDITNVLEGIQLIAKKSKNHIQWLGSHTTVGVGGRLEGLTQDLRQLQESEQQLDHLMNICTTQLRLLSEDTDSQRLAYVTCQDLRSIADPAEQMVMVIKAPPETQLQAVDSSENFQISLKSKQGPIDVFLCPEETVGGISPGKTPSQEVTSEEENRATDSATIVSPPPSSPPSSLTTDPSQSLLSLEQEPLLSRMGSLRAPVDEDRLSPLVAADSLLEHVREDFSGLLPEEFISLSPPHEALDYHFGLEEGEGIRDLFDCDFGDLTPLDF
Summary of the method: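 In this cis-factorial format, endogenous factor activity drives transfected reporters in HepG2; transcripts collected at 24 h are quantified by fluorescence after RT-PCR and capillary separation.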

[9] = ATG_E_Box_CIS: Attagene CIS-FACTORIAL HepG2 Assay for human Enhancer Box (E-box) (AID 2282936); conditions: HepG2 E-box cis-reporter transcription, actives raise or lower the signal
Summary of the method: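 Measured 24 h post-dosing in HepG2 cells transfected with multiple cis-regulated reporter units, signal being reporter mRNA induction detected by fluorescent RT-PCR with capillary electrophoresis; gain or loss fitted against DMSO.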

[10] = ATG_M_61_CIS: Attagene CIS-FACTORIAL HepG2 Assay for M61 Transcription Factor (Internal Marker) (AID 2282937); conditions: HepG2 Attagene CIS-FACTORIAL M61 internal marker reporter; actives raise or lower the signal
Summary of the method: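 HepG2 cells transiently transfected with cis-element-driven multiple reporter transcription units, dosed for 24 h. Reporter mRNA measured by RT-PCR, 6-FAM primer-extension labelling, HpaI digestion and capillary electrophoresis; bidirectional fit versus DMSO baseline.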

[11] = ATG_EGR_CIS: Attagene CIS-FACTORIAL HepG2 Assay for human Early Growth Response 1 (EGR1) (AID 2282938); conditions: HepG2 Attagene CIS-FACTORIAL EGR reporter mRNA; actives raise or lower the signal
Summary of the method: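 HepG2 cells transiently transfected with cis-promoter-driven multiplexed reporter transcription units; reporter mRNA measured 24 h after compound dosing by RT-PCR, 6-FAM primer extension, HpaI digestion and capillary electrophoresis. Bidirectional fit versus DMSO baseline.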

[12] = ATG_M_19_CIS: Attagene CIS-FACTORIAL HepG2 Assay for M19 Transcription Factor (Internal Marker) (AID 2282939); conditions: HepG2 Attagene CIS-FACTORIAL M19 internal marker reporter; actives raise or lower the signal
Summary of the method: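 HepG2, MRTU transient transfection, 24 h dosing. Total RNA → RT-PCR → 6-FAM primer extension → HpaI digest → CE fluorescence. Bidirectional curve fit, DMSO negative control.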

[13] = ATG_ERE_CIS: Attagene CIS-FACTORIAL HepG2 Assay for Estrogen Response Element (ERE) (AID 2282940); conditions: HepG2 ERE cis-reporter, Attagene RNA transcript; actives raise or lower the signal
Summary of the method: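 After a 24 h chemical treatment, RNA from reporter-transfected HepG2 cells is reverse-transcribed, PCR-amplified and fluorescently labelled. Fragments separated by capillary electrophoresis give reporter signal; DMSO serves as negative control.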

[14] = ATG_Ets_CIS: Attagene CIS-FACTORIAL HepG2 Assay for human Erythroblast Transformation Specific (ETS) (AID 2282941); conditions: HepG2 ETS cis-reporter transcription, actives raise or lower the signal
Summary of the method: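 Cis-regulated reporter mRNA induction in HepG2 (transient transfection), 24 h exposure, RT-PCR plus capillary electrophoresis detection; DMSO serves as negative control and baseline.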

[15] = target: Hepatocyte nuclear factor 3-beta (Homo sapiens) (UniProt Q9Y261); assay: ATG_FoxA2_CIS: Attagene CIS-FACTORIAL HepG2 Assay for human Forkhead box A2 (FOXA2) (AID 2282942); conditions: HepG2 cis-reporter transcription factor activity, 24 h; actives raise or lower the signal
Chain of Hepatocyte nuclear factor 3-beta (Homo sapiens) (Q9Y261 whole entry, looked up): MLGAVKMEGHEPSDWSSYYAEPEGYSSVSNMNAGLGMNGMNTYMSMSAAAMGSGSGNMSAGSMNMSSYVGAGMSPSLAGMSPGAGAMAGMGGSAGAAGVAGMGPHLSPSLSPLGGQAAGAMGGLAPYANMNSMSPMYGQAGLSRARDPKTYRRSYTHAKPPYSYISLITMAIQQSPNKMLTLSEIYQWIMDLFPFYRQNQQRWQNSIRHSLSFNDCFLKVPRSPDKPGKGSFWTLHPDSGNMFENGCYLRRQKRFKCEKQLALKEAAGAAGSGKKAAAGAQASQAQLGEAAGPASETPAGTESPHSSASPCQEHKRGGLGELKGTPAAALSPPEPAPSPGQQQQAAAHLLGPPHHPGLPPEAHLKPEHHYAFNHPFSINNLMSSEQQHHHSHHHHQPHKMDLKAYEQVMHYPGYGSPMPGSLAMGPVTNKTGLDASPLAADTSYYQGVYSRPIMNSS
Summary of the method: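 HepG2 cells transiently transfected with multiple cis-regulated reporter transcription units, dosed for 24 h. Reporter mRNA measured by RT-PCR, 6-FAM labelling, HpaI digestion and capillary electrophoresis; bidirectional fitting against DMSO baseline.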

[16] = ATG_FoxO_CIS: Attagene CIS-FACTORIAL HepG2 Assay for human Forkhead box O (FoxO) (AID 2282943); conditions: HepG2 Attagene cis-reporter, FoxO element, mRNA; actives raise or lower the signal
Summary of the method: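 Values reflect reporter mRNA induction or loss in HepG2 cells 24 h post-dosing, fitted bidirectionally with DMSO as negative control and baseline. Detection used RT-PCR and fluorescence capillary electrophoresis.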

[17] = ATG_GATA_CIS: Attagene CIS-FACTORIAL HepG2 Assay for human GATA Binding Protein (AID 2282944); conditions: HepG2 GATA cis-element reporter, Attagene multiplex mRNA; actives raise or lower the signal
Summary of the method: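 Cells: HepG2, transiently transfected with cis-regulated reporter transcription units. Exposure: 24 h. Detection: RT-PCR plus capillary electrophoresis of FAM-labeled fragments. Analysis: bidirectional, DMSO as baseline.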

[18] = ATG_GLI_CIS: Attagene CIS-FACTORIAL HepG2 Assay for human Zinc Finger Protein GLI1 (AID 2282945); conditions: HepG2, Attagene cis-factorial reporter mRNA, GLI element; actives raise or lower the signal
Summary of the method: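 HepG2 cells transiently transfected with cis-promoter multiplexed reporter units report endogenous transcription factor activity. After 24 h chemical exposure, reporter mRNA was quantified by RT-PCR, 6-FAM labelling, HpaI digestion and capillary electrophoresis, with bidirectional fitting against DMSO.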

[19] = target: Retinoic acid receptor alpha (Homo sapiens) (UniProt P10276); assay: ATG_DR5_RAR_CIS: Attagene CIS-FACTORIAL HepG2 Assay for human Retinoic Acid Receptor Alpha (RARE), DR5 submotif (AID 2282934); conditions: HepG2 Attagene cis-factorial RARE DR5 reporter, mRNA; actives raise or lower the signal
Chain of Retinoic acid receptor alpha (Homo sapiens) (P10276 whole entry, looked up): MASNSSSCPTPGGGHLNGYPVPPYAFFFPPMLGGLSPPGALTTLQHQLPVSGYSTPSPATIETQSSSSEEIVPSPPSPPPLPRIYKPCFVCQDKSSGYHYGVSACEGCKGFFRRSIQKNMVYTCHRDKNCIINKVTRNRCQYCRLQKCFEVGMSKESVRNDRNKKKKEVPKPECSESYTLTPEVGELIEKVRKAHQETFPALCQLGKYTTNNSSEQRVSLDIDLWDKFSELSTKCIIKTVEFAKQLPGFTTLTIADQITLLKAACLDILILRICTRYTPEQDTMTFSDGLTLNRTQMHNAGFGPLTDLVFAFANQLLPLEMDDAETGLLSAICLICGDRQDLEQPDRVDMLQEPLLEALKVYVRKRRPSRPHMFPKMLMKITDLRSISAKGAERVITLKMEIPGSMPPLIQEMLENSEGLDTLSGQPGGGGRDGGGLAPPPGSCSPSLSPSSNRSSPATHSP
Summary of the method: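 Endpoint fitted in both directions relative to DMSO as negative control. It reflects DR5 cis-element reporter mRNA induction in transiently transfected HepG2 cells, measured 24 h after dosing through RT-PCR and fluorescent capillary electrophoresis.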

[20] = ATG_DR4_LXR_CIS: Attagene CIS-FACTORIAL HepG2 Assay for human Liver X Receptor (LXR), DR4 submotif (AID 2282929); conditions: HepG2 Attagene DR4 cis-reporter, mRNA transcription; actives raise or lower the signal
Summary of the method: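 HepG2 cells transiently transfected with cis-promoter-driven multiplexed reporter units (DR4 element) were dosed for 24 h. Reporter mRNA was quantified by RT-PCR, fluorescent primer extension, HpaI digestion and capillary electrophoresis; bidirectional fitting versus DMSO baseline.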

Measured: AC50

CCN(CC)c1ccc2c(-c3ccccc3C(=O)O)c3ccc(=[N+](CC)CC)cc-3oc2c1
active: [7] 158 µM | [11] 135 µM
not listed: [19] | [20]
inactive: all other assays above

CC(C)(CO)[N+](=O)[O-]
not listed: [13] | [14] | [19] | [20]
inactive: all other assays above

CC(C=O)Cc1ccc(C(C)C)cc1 (centres undefined)
not listed: [13] | [19] | [20]
inactive: all other assays above

CCC(C)CCCC(C)(C)O (centres undefined)
not listed: [7] | [9] | [13] | [20]
inactive: all other assays above

O=C(O)C[C@H](O)C[C@H](O)/C=C/c1c(C2CC2)nc2ccccc2c1-c1ccc(F)cc1
active: [13] 11.6 µM
not listed: [5] | [7] | [10] | [14] | [19]
inactive: all other assays above

CCCC(C)C=O (centres undefined)
not listed: [19] | [20]
inactive: all other assays above

O=C(O)CN(CCN(CC(=O)O)CC(=O)O)CCN(CC(=O)O)CC(=O)O
not listed: [13] | [17] | [20]
inactive: all other assays above

CC(CCO)CCCC(C)(C)O (centres undefined)
not listed: [13] | [19] | [20]
inactive: all other assays above
